Measured values published in PubChem BioAssay AID602248 (The Scripps Research Institute Molecular Screening Center, 2012).
Out of some 360,000 compounds screened, about 1,700 (0.47%) were called active. Shown is part of a subset that was picked to be rich in actives. Values without a mark were called inactive. Cut-off read from the data, not from the text of the source: active = activation above about 15%; inactive = the rest.

assay: counter-screen for M1 agonists: effect in parental CHO-K1 cells (AID 602248); settings: Fluo-8 calcium fluorescence, at 3 µM, active compounds read high, scaled to maximal ATP response, vehicle zero;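 note: untransfected CHO-K1 host cells lacking M1 receptor as counterscreen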

| SMILES | activation |
| --- | --- |
| O=C(CSc1nncn1-c1cccnc1)N1CCOCC1 | 0.39% |
| CCCn1c(=O)c2ccccc2n2c(SCC(=O)/C(C#N)=C(\C)N)nnc12 | -0.17% |
| CC12CN3CC(C)(CN(C1)C3c1ccc(Cl)cc1Cl)C2=O (stereo unspecified) | -0.45% |
| O=C(CSc1ccc(-c2ccc(F)cc2)nn1)Nc1ccc2c(c1)OCCO2 | 6.26% |
| Cc1nn(C)cc1N1C(=O)c2cccc3c(N)ccc(c23)C1=O | 40.2% (active) |
| COCCCNC(=S)NC(=O)c1ccc([N+](=O)[O-])cc1 | 0.19% |
| Oc1ccccc1N1CCN(c2ncnc3sc(-c4ccccc4)cc23)CC1 | 18.6% (active) |
| COc1ccc(NC(=O)Nc2ccc3nsnc3c2)cc1 | 19.9% (active) |
| CSc1sc(C)cc1C1C(C#N)=C(N)N(c2cccnc2)C2=C1C(=O)CCC2 (stereo unspecified) | 0.25% |
| COc1cc(C(=O)NCc2ccc3c(c2)cc(C)n3C)cc(OC)c1OC | -0.48% |
| COc1ccc(NC(=O)c2sc(N3CCOCC3)nc2-c2ccccc2)c(OC)c1 | 1.26% |
| CNC[C@H]1OCc2cnnn2CCCC(=O)N([C@H](C)CO)C[C@@H]1C | 0.47% |
| CN1CCN(CCNC(=O)Nc2ccc([N+](=O)[O-])cc2)CC1 | 0.55% |
| Cc1cccc(C2c3[nH]c4ccccc4c3CCN2C(=O)c2cc(-c3cccn3C)n[nH]2)n1 (stereo unspecified) | 0.16% |
| COc1ccc(-n2ncc3c2CC(C)(C)CC3NC(=O)CCc2c(C)nn(C)c2C)cc1 (stereo unspecified) | 2.09% |
| CSc1ncccc1C(=O)Nc1nc2ccc(F)cc2s1 | 3.35% |
| COc1cccc(C2c3[nH]c4ccccc4c3CCN2Cc2cccc(C)n2)c1 (stereo unspecified) | 1.31% |
| COc1ccc2c(CN3CCN(S(=O)(=O)c4cccs4)CC3)cc(=O)oc2c1 | 16.1% (active) |
| COc1cc(OC)cc(C(=O)OCC(=O)Nc2sccc2C(N)=O)c1 | 9.07% |
| CC1(c2ccc(Cl)cc2)NC(=O)N(CC(=O)c2ccc3c(c2)OCO3)C1=O (stereo unspecified) | 16.4% (active) |
| Cc1oc2nc(SCC(=O)Nc3ccc(S(N)(=O)=O)cc3)nc(NC(=O)c3ccccc3)c2c1C | 0.44% |
| O=C(Nc1ccc(Cl)cc1)Nc1ccc(Oc2cccnc2)nc1 | 15.9% (active) |
| O=c1c2ccccc2c(-c2ccc(Br)cc2)nn1Cc1ccccc1 | 0.4% |

| SMILES | activation |
| --- | --- |
| CS(=O)(=O)N(CC(=O)Nc1ccc(F)cc1F)c1cccc([N+](=O)[O-])c1 | 0.11% |
| CCCCc1ccc(S(N)(=O)=O)cc1 | 1.03% |
| CCNC(=O)N1CCN(S(=O)(=O)c2ccc3c(c2)OCCCO3)CC1 | 1.28% |
| CCCCCCCCCCCCN1C(=O)CSC1c1cccnc1 (stereo unspecified) | 1.63% |
| Nc1ccc2[nH]c(=S)sc2c1 | 0.51% |
| O=C(O)/C=C/c1ccc(S(=O)(=O)N2CCCCCC2)cc1 | -0.04% |
| CCCc1ccc(C(=O)COC(=O)CN2C(=O)NC3(CCCCC3C)C2=O)cc1 (stereo unspecified) | 5.23% |
| CN(C(=O)CN1C(=O)NC(C)(CCc2ccccc2)C1=O)c1ccccc1 (stereo unspecified) | 1.76% |
| CC(=O)c1ccc(NC(=S)NC(=O)CC(C)C)cc1 | 16.1% (active) |
| COC(=O)c1ccc(CSc2ccc3nnc(-c4ccccc4)n3n2)o1 | 2.77% |
| CC1C(=O)C(C)C(c2ccc(O)cc2)NC1c1ccc(O)cc1 (stereo unspecified) | 4.02% |
| Cc1ccccc1NC(=S)NC(=O)Cc1ccc(Cl)cc1 | 21.2% (active) |
| COc1ccc(-c2ccc3c(c2)C2CC3CCN2CCC#N)cc1 (stereo unspecified) | 4.03% |
| O=C(CC(NC(=O)c1ccccc1)c1ccccc1)Nc1ccc(F)c(F)c1 (stereo unspecified) | 8.06% |
| CCOC(=O)C1CCN(Cc2ccc(-c3ccccc3)cc2)CC1 | 2.64% |
| CC(OC(=O)CN1C(=O)C2CCCCC2C1=O)C(=O)Nc1ncc(Cl)cc1Cl (stereo unspecified) | 0.87% |
| c1ccc(C(=NNc2nc3ccccc3s2)c2ccccn2)cc1 | 15.9% (active) |
| CCCC(C)C(=O)Nc1ccc(NC(C)=O)cc1 (stereo unspecified) | -0.01% |
| COc1ccccc1S(=O)(=O)c1c(C)cc(C)[nH]c1=O | 0.65% |
| COc1cccc(CNCCc2c[nH]c3ccccc23)c1OCc1ccccc1F | 23.3% (active) |
| COC(=O)c1nc2n(n1)C(c1ccc([N+](=O)[O-])cc1)C(C(=O)Nc1ccc(Cl)cc1)=C(C)N2 (stereo unspecified) | 0.7% |
| COc1ccc(NC(=O)CSc2nncc(=O)n2N)cc1OC | 1.17% |
| O=C(O)C(NS(=O)(=O)c1cccc2nsnc12)c1ccccc1 (stereo unspecified) | 0.41% |

| SMILES | activation |
| --- | --- |
| CC(C)(C)C(=O)NNC(=O)c1ccc(Oc2cc(Cl)cc(Cl)c2)o1 | 0.25% |
| COc1ccc(NC(=O)CSc2ccc(-c3ccco3)nn2)c(OC)c1 | 0.21% |
| COc1ccc(NC2CCCN(C(=O)c3ccncc3)C2)cc1 (stereo unspecified) | 0.4% |
| COc1ccc([C@H]2C[C@@H](n3cc(COC(=O)c4ccccc4)nn3)[C@H](O)CN2C(=O)c2cccs2)cc1 | 4.74% |
| CCOC(=O)C1(Cc2cccc(OC)c2)CCN(C(C)CC(C)(C)O)CC1 (stereo unspecified) | 13.4% |
| CCNC(=O)C1(C)CCN(C(=O)c2ccccc2)C1 (stereo unspecified) | -0.33% |
| COC(=O)[C@@H]1C[C@@]2(O)[C@H](O)[C@H](O)[C@H](O)C[C@H]2N1Cc1ccc(C)s1 | 0.11% |
| COc1ccccc1N1CCN(c2ncnc3sc(C)c(-c4ccccc4)c23)CC1 | 0.5% |
| COc1ccc(CSc2nnnn2-c2ccc(O)cc2)cc1F | 7.29% |
| CC(NC(=S)Nc1ccc(OC(F)F)cc1)c1ccc(F)cc1 (stereo unspecified) | 18.2% (active) |
| Cc1cccc(CN2CCC(CNC(=O)Nc3ccc(F)c(Cl)c3)CC2)c1 | 29.2% (active) |
| Cc1ccc(Cc2cncc(O)c2)cc1S(=O)(=O)O | 0.27% |
| C[C@@H](O)c1nc2ccccc2n1N | 6.47% |
| N=c1n(Cc2ccc(Cl)cc2)c2ccccc2n1CC(O)c1ccco1 (stereo unspecified) | 1.71% |
| Cn1nnnc1SCC(=O)NNC(=O)c1ccc(Br)cc1 | -0.47% |
| Nc1cc(=O)n(Cc2ccccc2)c(=O)n1Cc1ccccc1 | 0.11% |
| Cc1cc(CN(C)C(=O)c2cc(COc3ccc(C)c(C)c3)on2)n[nH]1 | 1.86% |
| O=C(CCCN=C1NS(=O)(=O)c2ccccc21)OCC(=O)c1ccc(F)c(F)c1 | 16.5% (active) |
| C=C(C)CSc1nnc(-c2ccc(C)cc2)n1N | 0.17% |
| CN1CCN(C(=O)c2cnn(-c3ccccc3)c2NC(=O)c2ccc([N+](=O)[O-])cc2)CC1 | 0.79% |
| COc1ccc(Br)cc1CN(C)CC(=O)Nc1cc(Cl)cc(Cl)c1 | 18.5% (active) |
| N#C/C(=C/c1ccc(N2CCCCC2)o1)C(=O)NCCc1c[nH]c2ccccc12 | 24.1% (active) |
| CC(C)CCN1C(=O)c2ccc(C(=O)Nc3cccc(S(N)(=O)=O)c3)cc2C1=O | 1.4% |

| SMILES | activation |
| --- | --- |
| Cn1c(SCC(=O)N2CCOCC2)nnc1-c1ccc2ncccc2c1 | 0.63% |
| Cc1ccc(Cn2c(C)c(C(=O)NCc3ccccc3C(F)(F)F)sc2=O)cc1 | 0.82% |
| NC(=O)C1=C[C@H](c2csc3ccccc23)C[C@H](OCc2ccc(CO)cc2)O1 | 15.6% (active) |
| CCc1ccccc1NC(=O)CN(C)S(=O)(=O)c1ccc2c(c1)c(=O)n(C)c(=O)n2C | 1.14% |
| CCOC(=O)N(Cc1ccccc1)C1CC1 | 0.45% |
| Cc1ccc(C(=O)N2CCC(n3nccc3NC(=O)Nc3cccc(F)c3)CC2)cn1 | 1.73% |
| CCOC(=O)c1ccc(N=C2SC(C(=O)NC)CC(=O)N2CCc2ccccc2)cc1 (stereo unspecified) | 0.37% |
| COc1cc(C(=O)NCc2ccc(-n3cccc3)cc2)cc(OC)c1OC | 7.89% |
| CCCCC(=O)NNC(=S)NC(=O)C(c1ccccc1)c1ccccc1 | 86% (active) |
| COc1cc(NC(=O)NCC2CCN(Cc3ccc(C)cc3)CC2)cc(OC)c1OC | 1.36% |
| COc1ccc(Nc2ncnc3sc(-c4ccccc4)cc23)c(OC)c1 | 17.4% (active) |
| O=C(Nc1cc(Cl)ccc1N1CCOCC1)c1ccc(N2CCCC2=O)cc1 | 1.09% |
| COC(=O)c1cnc(Nc2cc(C)ccc2OC)c2ccccc12 | 1.12% |
| CC(C)CNC(=S)NNC(=O)c1ccccc1OC(F)F | 0.18% |
| O=C(CCN1C(=O)c2ccccc2C1=O)NCCCn1ccnc1 | 0.76% |
| O=C(NCc1cn2ccsc2n1)Nc1cccc(Cl)c1 | 0.23% |
| O=C(O)c1cc2c(cc1NC(=O)c1c(F)cccc1Cl)OCCCO2 | 0.67% |
| O=S1(=O)CCOC[C@H](CC2CCCCC2)N1Cc1ccc(F)cc1 | -0.24% |
| O=S(=O)(Nc1ccccc1)c1ccc(NS(=O)(=O)c2cccs2)cc1 | 1.02% |
| C=CCN1C2CCCC1CC(NC(=S)Nc1cccc(OC)c1)C2 (stereo unspecified) | 1.29% |
| COc1ccc(Br)cc1CN(C)CC(=O)Nc1cc([N+](=O)[O-])ccc1OC | 0.64% |
| Cc1ccc(NC(=O)C(C)c2cccc(C(=O)c3ccccc3)c2)cc1 (stereo unspecified) | 3.5% |
